Drawing on PubChem BioAssay AID651789 (National Center for Advancing Translational Sciences (NCATS), 2012), this text covers Potency for 40 compounds.

Inconclusive results are not listed. Entries that show only a call come without a potency. The source made the active and inactive calls. Calls come from the whole dose curve; as a rule, active = well fitted inhibition curve with a large enough effect; inconclusive = small, poorly fitted or top-dose-only effect; inactive = no such curve, though single readings can be large or run the other way.
Potency is the fitted concentration of half-maximal effect.

This assay can be described thus: Acumen qHTS Assay for Inhibitors of the mTORC1 Signaling Pathway in WT MEF Cells: Hit Validation. Note: nearly all actives have a fitted effect of over 60% in size. To be noted: Acumen imaging; series mostly up to 37.3 µM. The method, boiled down: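 Read-out is immunofluorescent phospho-rpS6 (Ser235/236) normalised to PI-stained cell number, reported as % active cells using a 7.5 nM rapamycin threshold. Cells: WT or Tsc2-/-, p53-/- MEFs, compound-exposed 24 h at 37C; PI count also tracks viability.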
In the case of `Cc1ccc(NC(=O)Cn2cc(C(=O)C3CCCCC3)c3ccccc32)cc1`, the Potency result is “inactive”.
For `COc1cc(C)ccc1OCCn1c(-c2ccc(Cl)cc2)nc2ccccc2c1=O`, the Potency result is “inactive”.
For `COc1cccc(-c2nnc3sc(CN4CCCCC4)cn23)c1` the value was 1.65 µM (active); for `CCS(=O)(=O)c1ncc(Cl)c(C(=O)N2CCN(c3ccc(OC)cc3)CC2)n1`, 10.4 µM (active); for `CCc1ccc(NC(=O)C2CCCN(S(=O)(=O)c3c(C)noc3/C=C/N(C)C)C2)cc1` (stereo not given), 2.07 µM (active).
Then `CCc1ccccc1NC(=O)CSc1nc2c(oc3ccccc32)c(=O)n1-c1ccccc1F`, with “inactive”; and `Cc1ccc(NC(=O)CSc2nc(-c3ccco3)cc(C(F)(F)F)n2)cc1C`, with “inactive”.
For `COc1ccc(S(=O)(=O)NCCc2csc3nc(-c4ccc(Cl)cc4)nn23)cc1C` the value was “inactive”; for `Cc1cc(C)c2oc(-c3cccc(NC(=O)COc4ccc([N+](=O)[O-])cc4)c3)nc2c1`, “inactive”; for `CCOC(=O)c1c(NC(=O)c2ccc(S(=O)(=O)N(CCOC)CCOC)cc2)sc2c1CC(C)(C)NC2(C)C`, 3.29 µM (active).
Turning to `COc1ccc(NC(=O)CSc2c3c(nc4ccccc24)CCC3)c(OC)c1`, the Potency entry was “inactive”.
Regarding `CCOc1ccc(S(=O)(=O)N(C(=O)c2ccncc2)c2ccc3oc(C)c(C(=O)OC)c3c2)cc1`, the Potency was 14.7 µM (active).
Then `COc1cccc(-n2c(-c3ccc(C)cc3)cc3c2CC(C)(C)CC3=O)c1`, with “inactive”; and `COc1ccc(NC(=O)c2c(NC(=O)COc3ccccc3)sc3c2CCC(C)C3)cc1` (stereo not given), with “inactive”.
In the case of `Cc1nn(CC(=O)NCc2ccccc2Cl)c(=O)c2cccn12`, the Potency entry was “inactive”.
`CCOC(=O)c1ccc2ncc(C(=O)OCC)c(NCCc3ccc(OC)c(OC)c3)c2c1`: the Potency entry is “inactive”.
For `COc1ccc(-c2noc(CSc3nc(N)cc(=O)[nH]3)n2)cc1`, the Potency entry is “inactive”.
For `Cc1ccc(C)c(Cn2c3ccccc3c3cnn(CC(=O)NC(C)CCc4ccccc4)c(=O)c32)c1` (stereo not given) the value was 18.5 µM (active); for `CCOc1ccc(NC(=O)CSc2oc(-c3ccc(F)cc3)nc2S(=O)(=O)c2ccc(C)cc2)cc1`, 2.33 µM (active).
Then `CCOC(=O)Cc1ccc(NC(=O)n2ncc3cc(Cl)ccc32)cc1`, with “inactive”; and `CC(C)CS(=O)(=O)c1oc(-c2ccc(F)cc2)nc1S(=O)(=O)c1ccccc1`, with 0.585 µM (active).
Consider `O=C(CCOc1ccccc1)N(Cc1cccnc1)c1nc2c(F)cccc2s1`, for which the Potency is 13.1 µM (active).
For `COc1ccc2nc(NC(=O)c3nc(S(=O)(=O)Cc4ccccc4F)ncc3Cl)sc2c1` the value was 13.1 µM (active).
As to `COc1ccc(OC)c(NC(=O)c2nc(S(=O)(=O)Cc3ccc(F)cc3)ncc2Cl)c1`, the Potency is 3.29 µM (active).
For `O=S(=O)(c1cccc2cnccc12)N1CCCNCC1` the value was “inactive”; for `CS(=O)(=O)CCNCc1ccc(-c2ccc3ncnc(Nc4ccc(OCc5cccc(F)c5)c(Cl)c4)c3c2)o1`, “inactive”; for `CCC1=Nc2cc(C(=O)NC3CCCC3)ccc2Sc2ccc(Br)cc21`, 1.85 µM (active).
Consider `Cc1nn(C(C)C(=O)NC2CCCCC2)c(=O)c2c1sc1ccccc12` (stereo not given), for which the Potency entry was “inactive”.
For `COc1ccc(C2CC(=O)c3c([nH]c(C(=O)OC4CCCCCC4)c3C)C2)cc1OC` (stereo not given) the value was “inactive”; for `Cn1ccc2c(OCC(=O)Nc3ccc(OC(F)(F)F)cc3)cccc2c1=O`, “inactive”; for `Cc1cc(NCc2ccc(Cl)cc2)n2cnnc2n1`, “inactive”.
With `O=C(NCCSc1c(-c2ccc(F)cc2)[nH]c2ccccc12)c1ccc(S(=O)(=O)N2CCOCC2)cc1`, the Potency result was “inactive”.
`CC(C)Oc1ccc(CNC(=O)c2ccc3nc(SCc4ccc(F)cc4)n(C)c3c2)cc1`: the Potency entry is “inactive”.
Then `CC1=C(C(=O)OC2CCCC2)C(c2ccccc2Cl)CC(=O)N1` (stereo not given), with “inactive”; and `COc1ccccc1NC(=O)C1=C(C)Nc2nc(SCc3ccccc3)nn2C1c1cccs1` (stereo not given), with “inactive”.
For `CCc1nn(CC(=O)NCc2ccccc2Cl)c(=O)c2cccn12` the value was “inactive”; for `Nc1nnc(SCC(=O)Nc2cccc(F)c2)s1`, “inactive”.
In the case of `Cc1ccc(-c2nc3sccn3c2Nc2ccc(C)c(C)c2)cc1`, the Potency entry was “inactive”.
On to `O=C(NCCc1ccc(Cl)cc1)C(=O)NCC(c1cccs1)S(=O)(=O)c1cccs1` (stereo not given), for which the Potency entry is “inactive”.
For `CCCCOc1cccc(C(=O)N2CCN(CCc3ccncc3)CC2)c1` the value was “inactive”.
